{"source": "PubChem BioAssay (EPA / NIEHS)", "note": "Where a structure was tested more than once in an assay, its records may differ in their call. The source made the active and inactive calls. The calls were made as follows, unless noted: active = hit-call score of the fitted dose curve at least 0.9, where 1 is the maximum; inactive = score below 0.9.", "data": [{"test_system": "not listed separately", "assay": "CCTE_Shafer_MEA_dev_spike_duration_mean: CCTE's Neural Network Formation Assay for Mean Spike Duration, Shafer Lab (AID 2284051);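 as to AC50: potency for a decrease in mean network spike duration versus DMSO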", "procedure,_shortened": "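Readout is the average length of network spikes, clustered firing across electrodes, summed over DIV 5, 7, 9 and 12 as area under the curve. Neurons from rat cortex developed networks on MEA plates under continuous 12-day exposure.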", "values": [{"compound": "FC(F)(F)C(F)(F)CNCC(F)(F)C(F)(F)F", "outcome": "inactive"}, {"compound": "O=S(=O)(OCC(F)F)C(F)(F)F", "outcome": "inactive"}, {"compound": "C=CC(=O)OCC(F)(F)C(F)(F)C(F)(F)C(F)(F)COC(=O)C=C", "AC50": "7.64 µM (active)"}, {"compound": "FC(F)(F)C(F)(F)C(F)(F)C(F)(F)C(F)(F)C(F)(F)CC1CO1", "note": "(stereo not given)", "outcome": "inactive"}]}, {"test_system": "not listed separately", "assay": "CCTE_Shafer_MEA_dev_per_network_spike_spike_number_mean: CCTE's Neural Network Formation Assay for Mean Number of Spikes in a Network Spike, Shafer Lab (AID 2284053)", "procedure,_shortened": "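Continuous twelve-day exposure of developing rat cortical networks grown over 16 microelectrodes per well; spontaneous firing is captured at four time points, and the per-network-spike spike number is integrated over development by trapezoidal AUC.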", "values": [{"compound": "OCC(F)(F)C(F)(F)C(F)(F)C(F)F", "outcome": "inactive"}, {"compound": "CC(CCl)OP(=O)(OC(C)CCl)OC(C)CCl", "note": "(stereo not given)", "AC50": "50 µM (active)", "outcome": "inactive"}, {"compound": "O=C(O)C=C(C(F)(F)F)C(F)(F)F", "outcome": "inactive"}, {"compound": "O=C(O)C(F)(F)C(F)(F)C(F)F", "outcome": "inactive"}, {"compound": "FC(F)(F)C(F)(F)C(F)(F)C(F)(F)C(F)(F)CCI", "AC50": "15 µM (active)"}, {"compound": "OCCCC(F)(F)C(F)(F)C(F)(F)F", "outcome": "inactive"}, {"compound": "O=C(O)C(F)(F)C(F)(F)C(F)(F)F", "outcome": "inactive"}, {"compound": "Cc1ccc(S(=O)(=O)OCC(F)(F)C(F)(F)C(F)(F)C(F)(F)C(F)(F)C(F)F)cc1", "outcome": "inactive"}, {"compound": "OCC(F)(F)C(F)(F)C(F)(F)C(F)(F)C(F)(F)C(F)F", "outcome": "inactive"}, {"compound": "O=C(O)C(F)(F)C(F)(F)C(F)(F)C(F)(F)C(F)(F)C(F)(F)C(F)(F)C(F)(F)Cl", "outcome": "inactive"}, {"compound": "O=P(O)(O)OCCC(F)(F)C(F)(F)C(F)(F)C(F)(F)C(F)(F)C(F)(F)F", "outcome": "inactive"}, {"compound": "O=C(O)C(F)(F)C(F)(F)C(F)(F)C(F)(F)C(F)(F)C(F)(F)C(F)(F)C(F)(F)C(F)(F)C(F)F", "outcome": "inactive"}, {"compound": "OC[C@@H](O)[C@@H](O)[C@H](O)[C@@H](O)CO", "outcome": "inactive"}, {"compound": "NC(=O)C(F)(F)C(F)(F)C(F)(F)C(F)(F)F", "outcome": "inactive"}, {"compound": "O=S(=O)(OCCOC(F)(F)F)C(F)(F)F", "outcome": "inactive"}, {"compound": "OCC(F)(F)C(F)(F)C(F)(F)F", "outcome": "inactive"}, {"compound": "COC(=O)CCC(F)(F)C(F)(F)C(F)(F)C(F)(F)F", "outcome": "inactive"}, {"compound": "N=C(N)C(F)(F)C(F)(F)C(F)(F)C(F)(F)C(F)(F)C(F)(F)C(F)(F)F", "outcome": "inactive"}, {"compound": "CC(C)(C)C(=O)CC(=O)C(F)(F)C(F)(F)C(F)(F)F", "AC50": "25.3 µM (active)"}, {"compound": "FC(F)(F)C(F)(F)CNCC(F)(F)C(F)(F)F", "outcome": "inactive"}, {"compound": "O=S(=O)(OCC(F)F)C(F)(F)F", "outcome": "inactive"}, {"compound": "C=CC(=O)OCC(F)(F)C(F)(F)C(F)(F)C(F)(F)COC(=O)C=C", "AC50": "4.18 µM (active)"}, {"compound": "FC(F)(F)C(F)(F)C(F)(F)C(F)(F)C(F)(F)C(F)(F)CC1CO1", "note": "(stereo not given)", "outcome": "inactive"}]}, {"test_system": "not listed separately", "assay": "CCTE_Shafer_MEA_dev_per_network_spike_spike_percent: CCTE's Neural Network Formation Assay for Percent of Spikes in a Network Spike, Shafer Lab (AID 2284054)", "procedure,_shortened": "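Rat primary cortical neurons were grown on 48-well MEA plates (16 electrodes/well), exposed from plating day 0 through day 12, with treatment renewed on DIV 5 and 9. Percent of spikes within 0.05 s network-spike peaks was measured, summarised as AUC across days 5, 7, 9, 12.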", "values": [{"compound": "OCC(F)(F)C(F)(F)C(F)(F)C(F)F", "outcome": "inactive"}, {"compound": "CC(CCl)OP(=O)(OC(C)CCl)OC(C)CCl", "note": "(stereo not given)", "AC50": "50 µM (active)", "outcome": "inactive"}, {"compound": "O=C(O)C=C(C(F)(F)F)C(F)(F)F", "outcome": "inactive"}, {"compound": "O=C(O)C(F)(F)C(F)(F)C(F)F", "outcome": "inactive"}, {"compound": "FC(F)(F)C(F)(F)C(F)(F)C(F)(F)C(F)(F)CCI", "outcome": "inactive"}, {"compound": "OCCCC(F)(F)C(F)(F)C(F)(F)F", "outcome": "inactive"}, {"compound": "O=C(O)C(F)(F)C(F)(F)C(F)(F)F", "outcome": "inactive"}, {"compound": "Cc1ccc(S(=O)(=O)OCC(F)(F)C(F)(F)C(F)(F)C(F)(F)C(F)(F)C(F)F)cc1", "outcome": "inactive"}, {"compound": "OCC(F)(F)C(F)(F)C(F)(F)C(F)(F)C(F)(F)C(F)F", "outcome": "inactive"}, {"compound": "O=C(O)C(F)(F)C(F)(F)C(F)(F)C(F)(F)C(F)(F)C(F)(F)C(F)(F)C(F)(F)Cl", "outcome": "inactive"}, {"compound": "O=P(O)(O)OCCC(F)(F)C(F)(F)C(F)(F)C(F)(F)C(F)(F)C(F)(F)F", "outcome": "inactive"}, {"compound": "O=C(O)C(F)(F)C(F)(F)C(F)(F)C(F)(F)C(F)(F)C(F)(F)C(F)(F)C(F)(F)C(F)(F)C(F)F", "outcome": "inactive"}, {"compound": "OC[C@@H](O)[C@@H](O)[C@H](O)[C@@H](O)CO", "outcome": "inactive"}, {"compound": "NC(=O)C(F)(F)C(F)(F)C(F)(F)C(F)(F)F", "outcome": "inactive"}, {"compound": "O=S(=O)(OCCOC(F)(F)F)C(F)(F)F", "outcome": "inactive"}, {"compound": "OCC(F)(F)C(F)(F)C(F)(F)F", "outcome": "inactive"}, {"compound": "COC(=O)CCC(F)(F)C(F)(F)C(F)(F)C(F)(F)F", "outcome": "inactive"}, {"compound": "N=C(N)C(F)(F)C(F)(F)C(F)(F)C(F)(F)C(F)(F)C(F)(F)C(F)(F)F", "outcome": "inactive"}, {"compound": "CC(C)(C)C(=O)CC(=O)C(F)(F)C(F)(F)C(F)(F)F", "AC50": "22.5 µM (active)"}, {"compound": "FC(F)(F)C(F)(F)CNCC(F)(F)C(F)(F)F", "outcome": "inactive"}, {"compound": "O=S(=O)(OCC(F)F)C(F)(F)F", "outcome": "inactive"}, {"compound": "C=CC(=O)OCC(F)(F)C(F)(F)C(F)(F)C(F)(F)COC(=O)C=C", "AC50": "4.37 µM (active)"}, {"compound": "FC(F)(F)C(F)(F)C(F)(F)C(F)(F)C(F)(F)C(F)(F)CC1CO1", "note": "(stereo not given)", "outcome": "inactive"}]}, {"test_system": "DIO3 (gene 1735)", "assay": "CCTE_GLTED_hDIO3: CCTE's human Deiodinase 3 (DIO3) Inhibition Assay, Great Lakes Toxicology and Ecology Division (GLTED) Lab (AID 2284055; active = hit-call score of the fitted dose curve at least 0.9, where 1 is the maximum;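 as to AC50: potency is for inhibition seen as loss of released iodide signal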)", "procedure,_shortened": "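Enzyme activity is tracked as iodide release from substrate by recombinant human DIO3 over 3 h with chemical present. A second Sandell-Kolthoff step converts iodide to an absorbance signal, fitted relative to DMSO.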", "values": [{"compound": "CCN(Cc1cccc(S(=O)(=O)O)c1)c1ccc(C(=C2C=CC(=[N+](CC)Cc3cccc(S(=O)(=O)O)c3)C=C2)c2ccc(O)cc2S(=O)(=O)[O-])cc1", "AC50": "51.3 µM (active)"}, {"compound": "O=C(O)C(F)(F)C(F)(F)C(F)(F)C(F)(F)C(F)(F)C(F)(F)C(F)(F)C(F)(F)C(F)(F)C(F)(F)C(F)(F)C(F)(F)C(F)(F)F", "AC50": "33.1 µM (active)"}, {"compound": "c1ccc(B(c2ccccc2)c2ccccc2)cc1", "AC50": "100 µM (active)"}, {"compound": "C=C(C)C(=O)OCC(F)(F)C(F)(F)C(F)(F)F", "outcome": "inactive"}, {"compound": "O=C(O)C(F)(F)C(F)(F)C(F)(F)C(F)(F)C(F)(F)C(F)(F)C(F)(F)C(F)(F)C(F)(F)C(F)(F)C(F)(F)C(F)(F)F", "AC50": "32.8 µM (active)"}, {"compound": "CC(Cc1ccc(O)c(O)c1)C(C)Cc1ccc(O)c(O)c1", "note": "(stereo not given)", "AC50": "0.0863 µM (active)"}, {"compound": "O=C(O)C(F)(F)C(F)(F)C(F)(F)C(F)(F)C(F)(F)C(F)(F)C(F)(F)C(F)(F)C(F)(F)C(F)F", "AC50": "138 µM (active)"}, {"compound": "C=CC(=O)OCC(F)(F)C(F)(F)C(F)(F)C(F)(F)COC(=O)C=C", "AC50": "32.8 µM (active)"}]}]}
